Inconclusive results are not listed. Activity calls are given as the source filed them. The call rests on the fitted dose curve; in most records, active means well fitted cell-killing curve with a large enough effect in the repeat runs; inconclusive means weak or mixed curves; inactive means flat fitted curve, though single readings scatter.
Test: qHTS assay to identify small molecule antagonists of the estrogen related receptor (ERR) signaling pathway - cell viability counter screen (AID 1224818)
Conditions: ERR reporter cell line viability counter screen; series mostly up to 46.1 µM
From the text: National Center for Advancing Translational Sciences [NCATS]
NIH Chemical Genomics Center [NCGC]
U.S. Environmental Protection Agency [EPA]
National Institutes of Environmental Health Sciences [NIEHS]
National Toxicology Program [NTP]
U.S. Food and Drug Administration [FDA]
Estrogen related receptors (ERRs), the first orphan nuclear receptors discovered, play an important role in the control of cellular energy metabolism. ERRs are required for high-energy production in response to the environmental challenges. ERR-alpha was also identified as an adverse marker for breast cancer progression; ERR-alpha-positive tumors have a poor prognosis. To screen and to identify environmental compounds that perturb the ERR signaling pathways could provide valuable information for potential therapeutic or preventive measures in the treatment of metabolic disease. To differentiate true ERR antagonists or agonist from cytotoxic substances, the assay is multiplexed with cell viability assay.
Tox21 Assay Protocol Summary:
The ERR cells were dispensed at 2,000 cells/5 ul/well in 1536-well white plates using a Multidrop dispenser. After the assay plates were incubated at a 37 C/5% CO2 incubator for 6 hours, 23 nL of compounds dissolved in DMSO, positive and negative controls or DMSO only was transferred to the assay plate by a pin tool. The plates were incubated at 37 C for 17.5 hours. 1 ul/well of CellTiter-Fluor reagent was added into the assay plates using a Flying Reagent Dispenser. After 30 min incubation at 37 C/5% CO2, the fluorescence intensity in the plates was measured using a ViewLux plate reader.

Row | Compound | outcome
1 | O=C(O)Cc1cccc2ccccc12 | inactive
2 | CC(=O)Oc1ccccc1C(=O)O | inactive
3 | COc1cc2c(c(OC)c1OC)-c1ccc(OC)c(=O)cc1[C@@H](NC(C)=O)CC2 | inactive
4 | CC1=C(/C=C/C(C)=C/C=C/C(C)=C/C(=O)O)C(C)(C)CCC1 | inactive
5 | N[C@@H](Cc1c[nH]c2ccccc12)C(=O)O | inactive
6 | CC(=O)c1ccc(S(=O)(=O)NC(=O)NC2CCCCC2)cc1 | inactive
7 | C[C@]12CC[C@@H]3c4ccc(O)cc4CC[C@H]3[C@@H]1CCC2=O | inactive
8 | C[C@]12C[C@H](O)[C@H]3[C@@H](CCC4=CC(=O)CC[C@@]43C)[C@@H]1CC[C@@H]2C(=O)CO | inactive
9 | COc1ccccc1O | inactive
10 | CC(C)(C)NCC(O)c1ccc(O)c(CO)c1 (configuration not stated) | inactive
11 | Cn1cnc2c1c(=O)[nH]c(=O)n2C | inactive
12 | CCOC(=O)C(C)(C)Oc1ccc(Cl)cc1 | inactive
13 | O=c1c(-c2ccc(O)cc2)coc2cc(O)cc(O)c12 | inactive
14 | C[C@]12CC[C@@H]3c4ccc(O)cc4C[C@@H](CCCCCCCCCS(=O)CCCC(F)(F)C(F)(F)F)[C@H]3[C@@H]1CC[C@@H]2O (some centres not stated) | inactive
15 | NC(=O)NO | inactive
16 | CC(C)Cc1ccc(C(C)C(=O)O)cc1 (configuration not stated) | inactive
17 | CCN(CC)CCOC(=O)c1ccc(N)cc1 | inactive
18 | N[C@@H](Cc1c[nH]c2ccc(O)cc12)C(=O)O | inactive
19 | Cc1cnc(NC(=O)C2=C(O)c3ccccc3S(=O)(=O)N2C)s1 | inactive
20 | NC(=O)OCC(COC(N)=O)c1ccccc1 | inactive
21 | NC(=O)N1c2ccccc2C=Cc2ccccc21 | inactive
22 | CN/C(=C\[N+](=O)[O-])NCCSCc1ccc(CN(C)C)o1 | inactive
